# Test results as given in PubChem BioAssay AID686978 (National Center for Advancing Translational Sciences (NCATS), 2013).
# Hit rate of the full screen: of about 420,000 compounds, about 64,000 (15%) were called active. Another 27% or so got no clear call; they are omitted. A selection follows. Values without a mark were called inactive. The call rests on the fitted dose curve; in most records, active means well fitted inhibition curve with a large enough effect; inconclusive means small, poorly fitted or top-dose-only effect; inactive means flat fitted curve, though single readings scatter.
# Test: qHTS for Inhibitors of human tyrosyl-DNA phosphodiesterase 1 (TDP1): qHTS in cells in absence of CPT; further: nearly all actives have a fitted effect of over 55% in size
# Details: DT40 Tdp1-/- hTDP1 cells, no CPT, ATP luminescence, 48 h; activity change, negative = growth inhibition: at 46.2 µM (top of the series)
# Outline: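 Readout: luminescence from CellTiter-Glo after 30 min in the dark at RT. Cells: DT40 Tdp1-/- with stable hTDP1, 400/well. Exposure: compounds alone, ≥48 hr, 37 °C.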
# On the % scale 0 is the no-effect control and ±100 the full control effect; potency means the concentration at half of the fitted maximal effect.
SMILES,"activity change, negative = growth inhibition [%]",Potency
CCOc1ncccc1C(=O)OCC(=O)N1c2ccccc2CC1C (configuration not stated),-1.22,
O=C(O)COc1nsnc1N1CCOCC1,-2.57,
COc1ccc(C(C)(O)c2nc(-c3ccc(C)c(C)c3)cs2)cc1 (configuration not stated),,18.4 µM (active)
O=C(COC(=O)c1cc(S(=O)(=O)N2CCCCC2)ccc1Cl)NCc1ccco1,-21.6,
CN1C(=O)c2ccc(C(=O)Nc3ccc(Br)cn3)cc2C1=O,12.5,
CC(=O)NC1CC2CCCC(C1)N2CC(=O)Nc1ccccc1 (configuration not stated),2.41,
COc1ccc(CCNC(=O)CSc2nnc(CNC(=O)c3cccs3)o2)cc1OC,-2.7,
NC1=NC(=O)C2(COC(c3ccccc3Cl)OC2)S1 (configuration not stated),0.828,
Clc1cccc(Cl)c1Cn1nnc(-c2cccs2)n1,-4.91,
CCCOc1ccc(C(=O)Nc2ccc3oc(-c4cccc(Cl)c4Cl)nc3c2)cc1,,7.31 µM (active)
O=C1CCC/C(=N\NC(=O)NC2CCCCC2)C1,-5.53,
Nn1c(SCc2ccccc2)nnc1C1CCCCC1,-9.36,
C=CCC1=C/C(=C\c2c(N)n3nc(CC(=O)N4CCOCC4)sc3nc2=O)C=C(OC)C1=O,15.1,
CCOC(=O)N1CCN(c2cc(C)c([N+](=O)[O-])cc2F)CC1,,16.4 µM (active)
O=C(Nc1cc(Cl)ccc1N1CCOCC1)c1ccc(N2CCCC2=O)cc1,-29,
CCOc1ccc(N(CC)S(=O)(=O)N2CCCC(C(=O)NCc3ccc(SC)cc3)C2)cc1 (configuration not stated),,20.6 µM (active)
O=[N+]([O-])c1ccc(N(CCO)Cc2ccccc2)c([N+](=O)[O-])c1,-59,
CN(Cc1ccccc1)C(=O)COC(=O)/C=C/c1ccc2c(c1)OCO2,5.6,
CSc1nc2sc3c(c2c(=O)[nH]1)CCc1ccccc1-3,-1.5,
C=CCN(CC=C)C(=O)CN1C(=O)c2ccccc2C1=O,-3.75,
CCOC(=O)C1CCN(C(=O)C2CCCN(S(=O)(=O)c3ccc(OC)c(Cl)c3)C2)CC1 (configuration not stated),,11.6 µM (active)
CN(C)c1ccc(-c2nnc(-c3cccnc3)o2)cc1,-15.1,

SMILES,"activity change, negative = growth inhibition [%]",Potency
Cc1cc(C)n(C(=O)c2ccc(C)c(S(=O)(=O)N3CCOCC3)c2)n1,-0.443,
Cc1ccc2c(=O)c(C(=O)c3cccc(Cl)c3)cn(CC(=O)NCc3ccccc3)c2n1,-26.2,
CCN(CC)C(=O)CSc1nc2cc3c(cc2c(=O)n1CCCC(=O)NCc1ccc2c(c1)OCO2)OCO3,,16.4 µM (active)
COCCn1c(=O)c(C)nc2cnc(N(C)C)nc21,-27.8,
COC(=O)c1cc(CNC(=O)CC(C)c2ccccc2)ccc1OC (configuration not stated),-11.8,
CCOc1ccc(-c2cc(C(=O)N/N=C/c3ccc(O)cc3)c3ccccc3n2)cc1,,0.651 µM (active)
COCCNC(=O)C(OC(=O)c1cccs1)c1ccc(F)cc1 (configuration not stated),-11.5,
CCCNC(=S)NC1CC2CCCC(C1)N2CC(C)C (configuration not stated),-5.2,
O=S(=O)(c1ccc(-c2ccccc2)cc1)N1CCCC1,6.42,
O=C(NCc1ccccc1)C1CCN(S(=O)(=O)c2ccc3[nH]c(=O)ccc3c2)CC1,6.07,
FC(F)Oc1ccccc1C1CC(c2ccc(Br)s2)Nc2ncnn21 (configuration not stated),,16.4 µM (active)
Cn1nnc(NC(=O)CSc2ncn[nH]2)n1,-0.455,
CC(OC(=O)CNS(=O)(=O)/C=C/c1ccccc1)C(=O)Nc1ccc(S(=O)(=O)N2CCCC2)cc1 (configuration not stated),-12.5,
COc1ccc(CCNc2nc(-c3ccc(Cl)cc3)cc(C(F)(F)F)n2)cc1OC,,25.9 µM (active)
Cc1ccc(-n2ncc(C(=O)NC3CC3)c2C2CCN(C(=O)OC(C)(C)C)CC2)c(C)c1,-18.3,
C=CCn1c2c(c3ccccc31)CCC2,-24.3,
Cn1c(=O)c2c(nc(NCCc3ccccc3)n2Cc2ccccc2Br)n(C)c1=O,-22.3,
CCc1ccc(NC(=O)CS(=O)CC(=O)N2CCN(c3ccccc3F)CC2)cc1 (configuration not stated),-0.775,
COc1ccc(CCNC(=O)CCNS(=O)(=O)c2cc(Br)cnc2N)cc1OC,-3.66,
O=C(CCc1ccccc1)Nc1ccnn1C1CCN(Cc2ccc(OCCO)cc2)CC1,18.5,
CC(C)OCCCNC(=O)c1cc(Sc2ccc(F)cc2)nc2ccccc12,-86.9,
CCOc1c(N2CCCCC2)c(=O)c1=O,-12.1,

SMILES,"activity change, negative = growth inhibition [%]",Potency
O=C(CCN1C(=O)C2C3C=CC(C3)C2C1=O)Nc1ccccc1F (configuration not stated),5.61,
OCCn1c(-c2ccccc2)csc1=Nc1ccccc1,,16.4 µM (active)
COc1ccc(OC)c(CN2C(=O)CCC2(C)C(=O)NC2CCCCCC2)c1 (configuration not stated),3.78,
COc1ccc(NC(=O)C(CC(C)C)NC(=O)C2CCC(C)CC2)cc1 (configuration not stated),-27.2,
COc1ccc(C(=O)N(C)Cc2ccc(OC)c(OC)c2OC)cc1S(=O)(=O)N1CCOCC1,21.5,
O=C(Cc1ccccc1)Nc1cccc(C(=O)N/N=C/c2ccco2)c1,-23.6,
c1ccc2c(c1)OC1OC2Oc2ccccc21,-15.1,
Cc1ccc(C(=O)NCC(=O)OCC(=O)NC2CCCCCCC2)cc1,8.07,
O=C(NCc1cc(F)cc(C(F)(F)F)c1)C1CCC(=O)N(C2CCCC2)C1 (configuration not stated),14,
CC1(C)Oc2ccc(C(=O)N3CCOCC3)cc2N(CC(=O)Nc2ccccc2)C1=O,-9.51,
CC(C)NC(=O)c1ccc(Sc2ccccc2)c([N+](=O)[O-])c1,-5.56,
COC(=O)c1ccc2nc(-c3cccc(Br)c3)c(Cc3ccccc3C(F)(F)F)n2c1,-18,
CCOC(=O)c1c(C)n(S(=O)(=O)c2ccc(C)cc2C)c2ccc(NS(=O)(=O)c3ccc(C)cc3C)cc12,,20.6 µM (active)
COc1ccc(CC(=O)Nc2nc(-c3ccc(F)c(F)c3)cs2)cc1OC,,6.51 µM (active)
COc1ccc(/C=C/C(=O)Nc2cccnc2)cc1OC,-26.5,
NC(=O)C1CC=CCC1C(=O)OCC(Cl)=C(Cl)Cl (configuration not stated),4.67,
CCOC(=O)c1cc2ccccc2n1CC(=O)c1ccccc1,-24.1,
COc1ccc(Cn2ccn(CC(=O)Nc3cc(C)ccc3C)c(=O)c2=O)cc1,25,
O=C(N[C@@H](Cc1ccccc1)C(=O)OCc1ccccc1)c1nc[nH]c1C(=O)NC1CCNCC1,0.388,
Cc1ccc(C(=O)N2CC(=O)Nc3ccccc32)o1,0.857,
CN(C)C(=O)c1nc2ccc(Cl)cn2c1CN1CCN(c2ncccn2)CC1,-20.4,
COc1cc(NC(=O)c2[nH]cnc2C(N)=O)cc(C(=O)Nc2cccc(C(F)(F)F)c2)c1,,18.4 µM (active)

SMILES,"activity change, negative = growth inhibition [%]",Potency
Cc1cccc(OCC(O)CN2CCN(CCN3C(=O)c4cccc5cccc(c45)C3=O)CC2)c1C (configuration not stated),,25.9 µM (active)
Cc1cc(=O)n(C)c(=O)n1CCCNc1ccccc1,-23.9,
COCCn1c(SCC(=O)Nc2cc(Cl)ccc2OC)nc2c(c1=O)SC(C)C2 (configuration not stated),,20.6 µM (active)
Cc1ccc(OCC(=O)N2CCN(S(=O)(=O)c3ccc(Cl)s3)CC2)cc1C,-26.5,
O=C1CCc2cc(S(=O)(=O)Nc3ccc(C(F)(F)F)cc3)cc3c2N1CC3,-17.8,
CCOCCCNC(=O)C(NC(=O)c1ccccc1O)c1ccccc1 (configuration not stated),-7.83,
C=CC(C1=CC(=O)C=CC1=O)c1ccc(O)cc1 (configuration not stated),,1.84 µM (active)
Cc1noc(C)c1/C=N/Nc1ccc2ccccc2n1,7.72,
COc1ccccc1CNCc1cccs1,-9.52,
Cc1cccc(NC(=S)N2CCC(C(=O)c3ccc(F)cc3)CC2)c1,,13 µM (active)
CCc1cc2c(=O)n(-c3ccccc3)c(SCC(=O)O)nc2s1,4.2,
CSc1ncnc2c1ncn2CCCNCC(C)c1ccccc1 (configuration not stated),-10.2,
C=CCn1c(SCc2cc(C(=O)OC)c(C)o2)nnc1-c1ccncc1,-5.22,
O=C(OCc1nnc(-c2ccccc2)o1)c1ccc2c(c1)C(=O)N(CCc1ccccc1)C2=O,-6.81,
CC(=O)N1CCN(CC(=O)Nc2ccc(SC(F)F)cc2)CC1,2.7,
COc1cc2sc(C)nc2cc1C,2.23,
CCOC(=O)c1c(NC(=O)c2ccc(Br)o2)sc2c1CCCC2,-27.4,
O=c1[nH]snc1-c1c(Cl)cccc1Cl,2.16,
O=C(CN1CCN(c2ccccc2)CC1)Nc1ccc(F)cc1,-3.59,
Cc1cccc(N2CCN(C(=O)CCSCc3ccccc3F)CC2)c1C,,20.6 µM (active)
O=C(COC(=O)c1ccccn1)Nc1cccc2ccccc12,0.707,
O=c1c(CCc2ccccc2)nc2cnc(N3CCNCC3)nc2n1Cc1cccs1,-1.32,

SMILES,"activity change, negative = growth inhibition [%]",Potency
N#C/C(=C(/O)COc1cccc2ccccc12)c1nc2ccccc2[nH]1,-9.31,
COC(=O)[C@@H]1C[C@H]2CC[C@H](O)C[C@H]2N1Cc1ccc(N2CCN(C)CC2)cc1,9.08,
CCCCCCn1c(=O)n2n(c1=O)C[C@]1(OC(=O)NCc3ccc(OC)c(OC)c3)CN(S(=O)(=O)c3ccc(C)cc3)C[C@]1(O)C2,,20.6 µM (active)
Cc1nc(N)sc1N=Nc1c(C)n(C)n(-c2ccccc2)c1=O,-17.5,
COc1ccc(CC(=O)Nc2ccc(-c3nnc(-c4ccc(C)cc4)o3)cc2)cc1,-10.4,
CC1(C)CC(=O)C=C(NC2CC(C)(C)NC(C)(C)C2)C1,0.396,
COc1cccc2c1cc1c(=O)n(CC(=O)N3CCN(c4cccc(Cl)c4)CC3)nc(C)n12,-0.785,
O=C(CN1C(=O)CSc2ncccc21)N1CCOCC1,0.179,
CCCCCCCCN1C(=O)[C@H](CC(=O)NCc2cccc3ccccc23)C[C@@]2(C(=O)OC)CCCCC=C12,,20.6 µM (active)
O=C(Nn1cnnc1)c1cc(Cl)ccc1Cl,-10.9,
Cc1c(NC(=O)CSc2cccc3cccnc23)c(=O)n(-c2ccccc2)n1C,,23.1 µM (active)
Cc1cccc(OCc2ccc(C(=O)Nc3ccc(F)cc3)cc2)c1,-17.5,
CC(=NNC(=O)c1ccncc1)c1ccc(Cl)c(Cl)c1,-27.8,
CC(NC(=O)c1ccccc1)C(=O)Nc1ccccc1 (configuration not stated),0.972,
CCOc1ccc(-c2cn(S(=O)(=O)c3cccc4nsnc34)nc2N)cc1,-13.4,
Cc1cc([N+](=O)[O-])ccc1NC1CCCC1,1.28,
COc1ccc(C(=O)n2nc(C)c(Br)c2C)cc1OC,-0.43,
Cc1cc2nc3c(=O)n(Cc4ccccc4)c(=O)[nH]c3nc2cc1N,-27.9,
O=C(CSc1nnc(C2CC2)n1Cc1ccccc1)Nc1cccnc1Cl,6.73,
